From ChEMBL document CHEMBL4296182, “CO-ADD screening of NIH NCI Diversity Set V”
For part of these data: Potency and affinity values are given separately.

Legend:
Staphylococcus aureus = test: Antibacterial activity against Staphylococcus aureus MRSA ATCC 43300 (CO-ADD:GP_020); MIC in CAMBH media using NBS plates, by Resazurin F(560/590); assay type: functional; conditions: Concentration 20 uM, ASSAY_TEST Inhibition of Bacterial Growth, detection method Resazurin, Fluorescence (ex560/em590), MEDIA CAMHB, plate type 384well, CORNING #3640, time 18 hr
Acinetobacter baumannii = test: Antibacterial activity against Acinetobacter baumannii ATCC 19606 (CO-ADD:GN_034); MIC in CAMBH media using NBS plates, by Resazurin F(560/590); assay type: functional; conditions: Concentration 20 uM, ASSAY_TEST Inhibition of Bacterial Growth, detection method Resazurin, Fluorescence (ex560/em590), MEDIA CAMHB, plate type 384well, CORNING #3640, time 18 hr
Escherichia coli = test: Antibacterial activity against Escherichia coli ATCC 25922 (CO-ADD:GN_001); MIC in CAMBH media using NBS plates, by Resazurin F(560/590); assay type: functional; conditions: Concentration 20 uM, ASSAY_TEST Inhibition of Bacterial Growth, detection method Resazurin, Fluorescence (ex560/em590), MEDIA CAMHB, plate type 384well, CORNING #3640, time 18 hr
Klebsiella pneumoniae = conditions: Concentration 20 uM; ASSAY_TEST Inhibition of Bacterial Growth; detection method Absorption (OD600); MEDIA CAMHB; plate type 384well; NBS; CORNING #3640; time 18 hr
Candida albicans = conditions: 20 µM
Cryptococcus neoformans = conditions: Concentration 20 uM; ASSAY_TEST Inhibition of Fungal Growth; detection method Resazurin; Absorption (OD600-OD570); plate type 384well; NBS; CORNING #3640

SMILES	Inhibition (Staphylococcus aureus)	Inhibition (Acinetobacter baumannii)	Inhibition (Escherichia coli)	Inhibition (Klebsiella pneumoniae)	Inhibition (Candida albicans)	Inhibition (Cryptococcus neoformans)
Cc1ccc(C(C)C)cc1NC(=O)Nc1ccc([N+](=O)[O-])cc1	19.7%	7.88%	-5.77%	22.27%	8.72%	-7.56%
CN1CCC(n2[nH]c(-c3ccccc3)c(Cc3ccccc3)c2=O)CC1 [BENZPIPERYLON]	11.83%	-21.66%	9.93%	7.59%	-2.02%	-11.9%
CC1(C)C2CCC(CN=C(N)CSS(=O)(=O)O)C1C2 (stereo not given)	18.41%	14.08%	1.93%	19.04%	-2.77%	-13.54%
C=CCNC(S)=NCC	0.32%	-1.02%	11.35%	13%	0.61%	-1.87%
Nc1ccc(C(=O)Nc2cccc(N)c2)cc1	4.61%	-10.29%	5.56%	4.23%	0.06%	-9.54%
Cc1c(CCO)c(=O)n2n1CCCC2	-14.7%	-6.34%	-10.48%	7.18%	-0.03%	3.75%
COc1ccc(C2OC3=Nc4cc(C)c(C)cc4NC3=C2O)cc1 (stereo not given)	19.36%	6.66%	1.83%	7.32%	1.04%	-7.87%
O=C(O)c1ccc2c(c1Sc1ccccc1)C(=O)c1ccccc1C2=O	-2.35%	11.62%	-1.12%	2.65%	1.7%	-3.15%
CCOC(=O)c1c[nH]nc1O	2.24%	-6.35%	-2.97%	21.4%	-1.88%	1.44%
O=C(O)/C=C\c1cc2c(cc1[N+](=O)[O-])OCO2	16.17%	-13.7%	7.39%	10.81%	3.76%	-6.94%
COc1ccc(C(C)=O)cc1CO/N=C1\CSCc2ccccc21	16.78%	9.55%	4.94%	9.39%	18.6%	-2.91%
C=CCNC(=S)NCC=C	10.5%	-8.96%	3.32%	27.24%	1.09%	2.25%
Cc1nc(NC(=N)N(C)C)nc(O)c1C	4.99%	-6.08%	5.79%	6.63%	0.54%	-10.51%
Sc1nc2ccccc2n2cccc12	2.5%	-10.79%	2.01%	3.32%	17.9%	-1.74%
CCC12CCCN3CCc4c(n(c5ccccc45)C(O)(C(=O)OC)C1)C32 (stereo not given)	7.39%	9.61%	2.09%	11.45%	0.39%	5.96%
O=C1NC(=S)S/C1=C\c1ccccc1C(=O)O	-3.3%	-13.4%	1.72%	11.85%	14.4%	-5.59%
COc1ccc(/C(C#N)=C/c2ccccn2)cc1	30.75%	-12.49%	21.69%	10.64%	7.54%	8.53%
Cc1ccc(NC(=O)N2CCCCC2)cc1NC(=O)N1CCCCC1	-1.56%	7.43%	3.01%	16.93%	3.17%	1.83%
CNc1nc(SC)n(C)c(=O)c1N=O	10.57%	-4.07%	13.38%	9.07%	-3.41%	-15.4%
CCC1=C(c2ccc(OC)cc2)CCC(C(=O)O)C1C (stereo not given)	20.78%	6.76%	-4.91%	12.8%	12.4%	-6.31%
COc1ccc(/N=C\c2c(O)ccc3c2oc2cc(Cl)c(O)c(Cl)c23)cc1	-3.23%	0.5%	-4.89%	17.64%	2.89%	-10.03%
CC(C)Oc1ccc(C(=O)O)cc1	3.26%	-8.45%	5.58%	15.4%	24.9%	-0.99%
CCOC(=O)Nc1c2ccccc2nc2ccccc12	6.28%	-11.12%	4.72%	16.5%	2.36%	-13.98%
c1ccc(-c2nnc3nc(N4CCCCC4)nc(N4CCCCC4)n23)cc1	-3.53%	-1.96%	14.28%	1.6%	1.09%	-15.11%
CCOC(=O)c1c(C)oc(C)c(C(=O)OCC)c1=O	10.05%	8.54%	-0.85%	10.69%	0.83%	-7.36%

SMILES	Inhibition (Staphylococcus aureus)	Inhibition (Acinetobacter baumannii)	Inhibition (Escherichia coli)	Inhibition (Klebsiella pneumoniae)	Inhibition (Candida albicans)	Inhibition (Cryptococcus neoformans)
CC1=CC(=C2C=CC(=O)C=C2)C=C(C)N1C	0.37%	-6.52%	4.86%	-4.58%	4.83%	-12.1%
Nc1ccc2c(c1)N=[N+]([O-])c1cc(N)ccc1C2	12.24%	-9.52%	10.77%	23.9%	-4.33%	-8.98%
Cc1cccc(C)c1NC(=O)NCc1ccco1	-11.45%	7.13%	6.33%	8.14%	2.89%	-10.4%
NCc1c(O)ccc2ccccc12	7.19%	-7.97%	-11.88%	11.42%	3.27%	15.16%
O=C(O)CCc1cccnc1	18.41%	-3.93%	16.49%	14.5%	1.32%	-2.51%
O=C(Nc1ccc2ccccc2c1)c1cccc(F)c1	-15.53%	-12.84%	8.09%	2.58%	9.01%	-2.23%
O=c1cc(-c2cccnc2)oc2c1ccc1ccccc12	20.75%	-10.07%	18.5%	-1.55%	29.4%	-11.93%
Cc1ccc(Nc2c(O)ncnc2O)cc1C	-23.26%	-4.13%	-16.23%	1.1%	0.31%	16.78%
Nc1ccc(SCc2nc3cccc4c3n2CCC4)cc1	3.62%	-8.53%	10.5%	16.5%	-0.32%	-14.91%
CN1C(=C=Cc2cc(I)c(O)c(I)c2)C(C)(C)c2ccccc21	20.66%	1.84%	10.92%	7.2%	6.34%	5.51%
CN(C)C(=O)OCC1COc2ccccc2O1 (stereo not given)	14.89%	-13.85%	7.79%	12.42%	-0.21%	-9.62%
Clc1cc2c(c(CSc3nc4ccccc4n4cccc34)c1)OCOC2	18.29%	11.44%	-3.64%	3.77%	0.34%	2.56%
COc1cc(NC(C)=O)c2ncccc2c1NC(C)=O	3.21%	8.89%	-13.22%	18.39%	5.47%	12.48%
COc1ccc2c(c1)CCCN2C(=N)Nc1ccc(Cl)cc1	-10.2%	2.99%	-14.68%	7.66%	3.95%	6.87%
Cc1cc(-n2cnc3c(O)ncnc32)ccc1N	0.18%	-17.95%	5.61%	1.65%	1.13%	-8.1%
O=C(O)C(Cc1c[nH]c2ccccc12)N1C(=O)c2ccccc2C1=O (stereo not given)	3.51%	4.73%	-5.16%	9.04%	3.93%	13.59%
NC(=O)c1ccccc1OCC(=O)Nc1ccc(Cl)c(Cl)c1	5.21%	-16.17%	19.19%	9.46%	4.37%	-18.28%
C=C(C)CN1C(=O)C(C)S/C1=N/N=C1/SCC(=O)N1C (stereo not given)	12.61%	8.16%	1.61%	14.62%	6.81%	-8.83%
Cc1nc(N)nc(Cl)c1CCC1OCCO1	7.04%	-8.91%	8.75%	6.29%	2.66%	-6.74%
NC(=O)c1ccc2c(c1)S(=O)(=O)c1ccccc1C2=O	12.96%	-8.12%	-3.77%	24.13%	1.19%	-8.66%
CCC(C)NC(=O)c1cccc(C)c1 (stereo not given)	27.07%	-10.03%	12.99%	13.06%	3.19%	-7.62%
CN(C)/C=N/c1ccc(Cl)c(Cl)c1	2.81%	14.75%	-10.37%	19.84%	8.37%	-5.94%
Clc1ccc(Nc2nnc(-c3ccc4c(c3)OCO4)o2)cc1	-8.18%	6.42%	9.52%	10.29%	4.12%	44.25%
CC(C)(C)C(=O)/C=C/c1ccc(Oc2ccccc2)cc1	7.11%	-6.09%	-4.94%	20.89%	4.03%	-10.02%
CCOc1ccc(NC(=S)NC(=O)c2ccco2)cc1	8.6%	0.34%	3.81%	5.03%	7.98%	-14.9%
